A short description of test [1]: optical density shifts of acrAB sulA E. coli – strain DRC41, OD650, 48 h, E. coli filamentation inducer project, primary screen (AID 1152).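 Note: E. coli MC1000 strain DRC41 lacking acrAB efflux pump and sulA.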 As to conditions: higher = more signal, called active from +8 up or from −8 down.
Test [2] is described as follows: probe aLefty1 binding on compound microarray – biochemical, small-molecule microarray, 635/667 nm fluorescence, primary screen (AID 1153).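 Note: score merges spot fluorescence with signal-to-noise ratio from the scanned slide images.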 As to conditions: higher = more signal.
The nature of test [3]: plasmodial surface anion channel blockers, osmotic lysis – cell-based, P. falciparum Indochina, OD700, 1 h, primary screen (AID 1154). As to conditions: P. falciparum Indochina infected RBC osmotic lysis, higher = more signal, called active from +8 up or from −8 down.
Test [4] is described as follows: plasmodial surface anion channel blockers, osmotic lysis – cell-based, P. falciparum Indochina, OD700, 2 h, primary screen (AID 1155).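 Note: lysis reports solute entry through the parasite surface anion channel PSAC.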 As to conditions: P. falciparum Indochina infected erythrocytes, higher = more signal, called active from +8 up or from −8 down.
Test [5] can be described thus: changes in parasitized red cell lysis, either direction – P. falciparum Indochina, OD700, 3 h, PSAC antagonist project, primary screen (AID 1156). As to conditions: P. falciparum-infected erythrocytes, osmotic lysis, higher = more signal, called active from +8 up or from −8 down.
Test [6] is described as follows: plasmodial surface anion channel blockers, osmotic lysis – cell-based, P. falciparum Indochina, OD700, 18 h, primary screen (AID 1157). As to conditions: P. falciparum Indochina infected erythrocytes, osmotic lysis OD700, 18 h; higher = more signal, called active from +8 up or from −8 down.
The nature of test [7]: S6 kinase pathway phospho-S6 level changes – cell-based, A549, cytoblot, luminescence, serum-stimulated, primary screen (AID 1158).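 Note: serum-stimulated A549 lung adenocarcinoma cells; signal is phosphorylated S6 detected by cytoblot immunostaining with HRP secondary.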 As to conditions: 5 h, higher = more signal.
Test [8] has as its target NADPH oxidase 2 (Homo sapiens) (UniProt P04839). The experiment in a line: compounds shifting NOX2 Amplex Red fluorescence – cell-based, HEK293-NOX2, PMA-stimulated, NOX inhibitor project, primary screen (AID 1159). Note: test concentration not given here. Particulars: 45 min, higher = more signal, called active from +8 up or from −8 down.
Test [9] deals with NADPH oxidase 4 (Homo sapiens) (UniProt Q9NPH5). The test is described as follows: compounds shifting NOX4 Amplex Red fluorescence – cell-based, HEK293-NOX4, tetracycline-induced, NOX inhibitor project, primary screen (AID 1160). As to conditions: HEK293-NOX4, Amplex Red H2O2 fluorescence, 45 min; higher = more signal, called active from +8 up or from −8 down.
Sequence of NADPH oxidase 4 (Homo sapiens) (Q9NPH5 whole entry, looked up): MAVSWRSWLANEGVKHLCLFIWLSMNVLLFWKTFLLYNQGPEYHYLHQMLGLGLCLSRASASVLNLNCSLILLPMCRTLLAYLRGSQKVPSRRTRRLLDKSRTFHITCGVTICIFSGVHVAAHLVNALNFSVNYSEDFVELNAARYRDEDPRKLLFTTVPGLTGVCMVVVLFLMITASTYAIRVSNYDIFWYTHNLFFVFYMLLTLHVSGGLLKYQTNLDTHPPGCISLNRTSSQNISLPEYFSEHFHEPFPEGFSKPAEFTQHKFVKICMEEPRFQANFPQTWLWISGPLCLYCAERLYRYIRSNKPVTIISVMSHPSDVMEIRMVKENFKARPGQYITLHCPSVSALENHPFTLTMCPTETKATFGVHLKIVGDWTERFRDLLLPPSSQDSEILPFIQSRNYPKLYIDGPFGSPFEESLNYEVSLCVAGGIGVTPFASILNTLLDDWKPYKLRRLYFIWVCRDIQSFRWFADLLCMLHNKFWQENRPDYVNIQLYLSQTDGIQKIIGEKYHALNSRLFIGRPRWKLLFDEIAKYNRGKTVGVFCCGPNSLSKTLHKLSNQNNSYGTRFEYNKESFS
For test [10], the target named is NADPH oxidase 5 (Homo sapiens) (UniProt Q96PH1). The test is described as follows: compounds shifting NOX5 Amplex Red fluorescence – cell-based, HEK293-NOX5, NOX inhibitor project, primary screen (AID 1161). Particulars: HEK293-NOX5, ionomycin, 45 min, higher = more signal.
Sequence of NADPH oxidase 5 (Homo sapiens) (Q96PH1 whole entry, looked up): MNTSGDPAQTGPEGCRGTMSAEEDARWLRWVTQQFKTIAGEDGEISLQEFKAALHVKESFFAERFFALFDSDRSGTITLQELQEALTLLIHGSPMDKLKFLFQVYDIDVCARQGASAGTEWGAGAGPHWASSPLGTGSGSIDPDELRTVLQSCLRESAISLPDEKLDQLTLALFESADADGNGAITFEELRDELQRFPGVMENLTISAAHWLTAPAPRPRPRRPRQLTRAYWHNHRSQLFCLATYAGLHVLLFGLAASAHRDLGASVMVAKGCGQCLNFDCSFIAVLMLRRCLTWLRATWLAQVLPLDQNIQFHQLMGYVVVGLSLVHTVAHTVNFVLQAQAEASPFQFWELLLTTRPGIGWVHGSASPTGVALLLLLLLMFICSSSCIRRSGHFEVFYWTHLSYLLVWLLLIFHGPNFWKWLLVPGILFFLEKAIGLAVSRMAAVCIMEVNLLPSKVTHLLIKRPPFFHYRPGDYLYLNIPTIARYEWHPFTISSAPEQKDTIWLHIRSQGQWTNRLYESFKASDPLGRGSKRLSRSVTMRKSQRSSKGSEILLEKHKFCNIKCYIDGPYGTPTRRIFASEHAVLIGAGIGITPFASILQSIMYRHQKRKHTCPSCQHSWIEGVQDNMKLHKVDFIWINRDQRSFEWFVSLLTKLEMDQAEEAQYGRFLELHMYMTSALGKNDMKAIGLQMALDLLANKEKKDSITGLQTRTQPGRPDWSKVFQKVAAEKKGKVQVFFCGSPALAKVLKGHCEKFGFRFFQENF

Drawing on PubChem BioAssay, this text covers z-score and composite z-score for twelve compounds.

The structures appear in SMILES notation. Activity calls are given as the source filed them.

Sequence of NADPH oxidase 2 (Homo sapiens) (P04839 whole entry, looked up): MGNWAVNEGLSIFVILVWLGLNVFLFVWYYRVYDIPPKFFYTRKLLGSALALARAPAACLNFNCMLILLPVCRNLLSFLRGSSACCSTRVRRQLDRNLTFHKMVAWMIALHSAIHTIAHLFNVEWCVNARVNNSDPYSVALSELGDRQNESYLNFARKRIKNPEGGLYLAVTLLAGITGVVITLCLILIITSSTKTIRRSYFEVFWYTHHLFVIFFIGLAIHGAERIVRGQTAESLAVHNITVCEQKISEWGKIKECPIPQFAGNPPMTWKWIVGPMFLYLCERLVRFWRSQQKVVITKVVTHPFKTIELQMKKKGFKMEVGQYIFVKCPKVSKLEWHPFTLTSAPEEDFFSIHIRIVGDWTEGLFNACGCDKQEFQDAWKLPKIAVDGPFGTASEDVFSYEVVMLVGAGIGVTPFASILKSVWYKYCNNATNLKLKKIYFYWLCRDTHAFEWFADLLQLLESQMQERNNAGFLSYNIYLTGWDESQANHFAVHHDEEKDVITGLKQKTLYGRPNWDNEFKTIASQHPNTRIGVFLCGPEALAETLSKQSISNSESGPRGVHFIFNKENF

For `C=C(COC)/C(=C/C[C@H](OC(C)=O)c1ccc(OCCO)cc1)c1cc(C(=O)OC)ccc1OC`, the z-score in test [1] is 1.28 (inactive); in test [3], 24.8 (active); in test [4], 7.54 (inactive); in [5], 2.08 (inactive); in test [6] it was 1.14 (inactive); in test [7], 0.497. The z-score in test [8] is 1.6 (inactive); in [9] it was 1.03 (inactive); in test [10], -1.34. Further, the composite z-score in test [2] was 0.188.

Consider `C=CCNC(=O)[C@H]1[C@@H]2C(=O)O[C@@H](c3ccccc3)[C@@H](c3ccccc3)N2[C@@H](c2ccc(O)cc2)[C@]12C(=O)N(C(=O)OCCOC)c1ccccc12`, for which the z-score was -0.0476 (inactive) in test [1]; 1.97 (inactive) in [3]; 0.481 (inactive) in test [4]; 1.77 (inactive) in [5]; 0.148 (inactive) in test [6]; -0.233 in test [7]. Also, the values for the z-score in test [8], in test [9] and in [10] were 0.974 (inactive), -0.168 (inactive) and 0.605, respectively. In test [2], the composite z-score was -0.514.

Take `O=C1N(Cc2ccccc2)Cc2ccccc2[C@@H]2OC(c3ccc(OCCCO)cc3)=N[C@]12CCS(=O)(=O)c1ccccc1`: the z-score is -0.715 (inactive) in [1]; 21.2 (active) in test [3]; 4.09 (inactive) in test [4]; 2.99 (inactive) in test [5]; 0.492 (inactive) in test [6]; 0.0549 in test [7]. In addition, the z-score in [8] was -0.146 (inactive); in [9], 1.23 (inactive); in test [10], 1.03. Besides, the composite z-score in test [2] is 0.547.

For `COc1cc(CO)cc(I)c1O[C@H]1C=C(C(=O)NCCO)C[C@@H](NCc2ccc(F)cc2)[C@@H]1O`, the z-score in test [1] is 0.548 (inactive); in test [3], 21.8 (active); in test [4], 5.43 (inactive); in [5], 4.03 (inactive); in [6], 1.36 (inactive); in test [7], 0.325. The z-score was -1.07 (inactive) in test [8], -1.05 (inactive) in [9] and -0.994 in test [10]. Further, the composite z-score in test [2] was -0.24.

As to `COc1ccc(C#Cc2ccc3c(c2)[C@]2(C(=O)N3)[C@H](c3ccc(O)cc3)N3[C@H](c4ccccc4)[C@H](c4ccccc4)OC(=O)[C@H]3[C@@H]2C(=O)O)cc1`, the z-score is 1.09 (inactive) in test [1]; -1.12 (inactive) in test [3]; -1.32 (inactive) in test [4]; -8.12 (active) in test [5]; -2.53 (inactive) in test [6]; 2.76 in test [7]. Moreover, the z-score in test [8] is 0.397 (inactive); in test [9], -2.46 (inactive); in test [10] it was 0.00974. Further, the composite z-score in test [2] came out at 0.948.

Turning to `[N-]=[N+]=NCc1ccccc1C[C@]1(C(N)=O)N=C(c2ccc(OCCCO)cc2)O[C@H]1c1ccccc1`, the z-score in [1] is 1.06 (inactive); in test [3], 21 (active); in test [4] it was 3.55 (inactive); in test [5], 0.0533 (inactive); in [6], 0.913 (inactive); in test [7] it was 0.349. Further, the z-score is -3.27 (inactive) in [8], -0.839 (inactive) in test [9] and -1.95 in test [10]. Moreover, in [2], the composite z-score is -0.227.

Take `COC(=O)Cn1c(C(=O)N(C)C)cc2c1C[C@H]1CN(C(=O)c3ccccc3)[C@@](Cc3ccc(F)cc3)(C(=O)OC)[C@@H]21`: the z-score in test [1] is -1.25 (inactive); in test [3], 0.628 (inactive); in test [4] it was 0.238 (inactive); in test [5], 0.13 (inactive); in [6] it was 0.52 (inactive); in test [7] it was -0.38. The z-score in [8] was 0.174 (inactive); in test [9] it was -0.765 (inactive); in test [10], -1.26. In addition, the composite z-score in test [2] worked out at 0.523.

Consider `CCOc1cc(C(O)C2C=CC3C(=O)N(C)C(=O)C3N2Nc2ccccc2)ccc1O` (stereo not given), for which the z-score in [1] was -0.353 (inactive); in test [3], 0.453 (inactive); in test [4], 1.45 (inactive); in test [5] it was 0.42 (inactive); in test [6] it was 1.42 (inactive); in test [7], -1.01. Besides, the figures for the z-score in [8], in test [9] and in test [10] were -1.4 (inactive), -1.94 (inactive) and -1.78, respectively. For the same compound, the composite z-score in [2] was determined as 0.0313.

For `[N-]=[N+]=Nc1ccccc1C[C@]1(C(N)=O)N=C(c2ccc(OCCCO)cc2)O[C@H]1c1ccccc1N=[N+]=[N-]`, the z-score in test [1] is -0.254 (inactive); in test [3], 28.5 (active); in [4], 23.5 (active); in [5], 1.87 (inactive); in [6], 1.16 (inactive); in [7], 1.14. Moreover, the z-score in test [8] was -4.36 (inactive); in test [9], -2.16 (inactive); in test [10] it was -2.52. The composite z-score in [2] turned out to be 0.237.

Take `C=C(COC)/C(=C/C[C@H](OC(=O)c1ccncc1)c1ccccc1OCCO)c1cnc2ccccc2c1`: the z-score in [1] was 0.657 (inactive); in test [3], 13 (active); in test [4], 1.86 (inactive); in test [5] it was 1.31 (inactive); in [6], 0.553 (inactive); in test [7], 0.513. Besides, the z-score in test [8] is -1.85 (inactive); in [9], -0.502 (inactive); in [10], -0.71. For the same compound, the composite z-score in [2] came out at 0.401.

`CN(C)C(=O)C1N=C(c2ccc(OCCCO)cc2)N(c2ccccc2)O1` (stereo not given): the z-score in test [1] was 0.975 (inactive); in [3] it was 18.3 (active); in [4], 2.14 (inactive); in test [5], 0.0521 (inactive); in test [6], 0.325 (inactive); in [7] it was 0.296. Besides, the z-score was -4.12 (inactive) in test [8], -0.509 (inactive) in [9] and -1.12 in test [10]. The compound further showed a composite z-score in [2] of 0.0509.

As for `[N-]=[N+]=NCc1ccccc1[C@H]1OC(c2ccc(OCCCO)cc2)=N[C@@]1(CCS(=O)(=O)c1ccccc1)C(=O)N1CCCCC1`, the z-score in test [1] was -0.193 (inactive); in test [3] it was 25.6 (active); in [4], 9.69 (active); in [5] it was 3.2 (inactive); in [6] it was 1.5 (inactive); in test [7], 0.515. The z-score in test [8] is 0.0197 (inactive); in [9] it was 1.56 (inactive); in test [10], 1.63. The compound further registered a composite z-score in [2] of 0.666.
